Common to all, as to assay: DAPPL (digital affinity profiling via proximity ligation, sequencing); 10 mM Tris-HCl pH 7.5, 50 mM NaCl, 1 mM DTT, 4% glycerol, room temperature, 30 min; GST-TFs on glutathione beads, 16-mer random dsDNA library, 0.1% formaldehyde crosslink after washing; high values mean tight binding
The target in one test is T1, FLI1 (Homo sapiens, UniProt Q01543 1-452).
T1 sequence: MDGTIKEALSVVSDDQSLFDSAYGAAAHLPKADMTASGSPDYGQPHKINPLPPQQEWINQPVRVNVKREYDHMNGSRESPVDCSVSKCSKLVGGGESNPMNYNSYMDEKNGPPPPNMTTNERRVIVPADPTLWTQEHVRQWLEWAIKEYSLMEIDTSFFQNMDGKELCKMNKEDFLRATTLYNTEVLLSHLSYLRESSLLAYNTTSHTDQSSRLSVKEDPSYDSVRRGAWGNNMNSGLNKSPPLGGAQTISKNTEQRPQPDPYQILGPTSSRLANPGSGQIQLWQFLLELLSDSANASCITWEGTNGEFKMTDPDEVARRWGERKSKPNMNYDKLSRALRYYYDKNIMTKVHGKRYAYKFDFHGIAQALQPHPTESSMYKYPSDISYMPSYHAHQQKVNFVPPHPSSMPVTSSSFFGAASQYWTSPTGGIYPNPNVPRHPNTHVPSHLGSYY
To be noted: protein: recombinant; tags: N-terminal GST; dsDNA, one strand shown. Summed up: (§1)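 Human transcription factors were made in yeast as GST fusions, captured on glutathione beads and barcoded with DNA. With a tag-only sample included, the pool was incubated with 200 nmole of a random double-stranded 16-mer DNA library in Tris/NaCl/DTT/glycerol buffer at room temperature for 30 min, then crosslinked with 0.1% formaldehyde after washing, ligated by proximity, amplified and sequenced. For binding signal, each hexamer's read frequency for a factor is divided by its frequency for the tag-only sample.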

A further test has as its target T2, ELK1 (Homo sapiens, UniProt P19419 1-428).
T2 sequence: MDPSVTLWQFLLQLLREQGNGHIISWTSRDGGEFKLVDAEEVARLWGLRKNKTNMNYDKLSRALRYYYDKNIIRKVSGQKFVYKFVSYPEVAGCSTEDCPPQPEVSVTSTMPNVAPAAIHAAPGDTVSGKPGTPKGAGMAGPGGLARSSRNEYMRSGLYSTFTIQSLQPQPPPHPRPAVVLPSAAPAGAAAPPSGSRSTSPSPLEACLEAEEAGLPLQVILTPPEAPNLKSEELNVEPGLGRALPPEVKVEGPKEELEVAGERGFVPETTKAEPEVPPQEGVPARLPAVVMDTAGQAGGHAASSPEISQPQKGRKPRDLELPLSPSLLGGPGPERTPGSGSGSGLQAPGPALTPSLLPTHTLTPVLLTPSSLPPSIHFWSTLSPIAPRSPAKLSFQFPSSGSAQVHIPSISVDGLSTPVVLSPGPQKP
The note with it: protein: recombinant; tags: N-terminal GST; dsDNA, one strand shown. An outline of the steps:
as §1

A further test concerns the target T3, GABPA (Homo sapiens, UniProt Q06546 1-454).
T3 sequence: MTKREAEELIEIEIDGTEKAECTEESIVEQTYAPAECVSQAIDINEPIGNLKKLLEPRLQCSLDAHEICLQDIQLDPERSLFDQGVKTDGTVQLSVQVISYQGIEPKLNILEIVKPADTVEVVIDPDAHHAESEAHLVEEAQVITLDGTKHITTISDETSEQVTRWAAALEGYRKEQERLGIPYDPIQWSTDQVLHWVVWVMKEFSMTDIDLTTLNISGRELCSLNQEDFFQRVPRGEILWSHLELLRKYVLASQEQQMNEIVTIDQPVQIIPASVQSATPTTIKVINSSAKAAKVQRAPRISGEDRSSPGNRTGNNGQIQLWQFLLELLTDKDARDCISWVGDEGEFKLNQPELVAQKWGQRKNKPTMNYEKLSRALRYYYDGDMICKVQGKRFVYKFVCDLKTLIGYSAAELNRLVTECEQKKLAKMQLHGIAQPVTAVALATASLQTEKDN
The note with it: protein: recombinant; tags: N-terminal GST; dsDNA, one strand shown. Summed up: as §1

The next test addresses T4, ERG (Homo sapiens, UniProt P11308 1-479).
T4 sequence: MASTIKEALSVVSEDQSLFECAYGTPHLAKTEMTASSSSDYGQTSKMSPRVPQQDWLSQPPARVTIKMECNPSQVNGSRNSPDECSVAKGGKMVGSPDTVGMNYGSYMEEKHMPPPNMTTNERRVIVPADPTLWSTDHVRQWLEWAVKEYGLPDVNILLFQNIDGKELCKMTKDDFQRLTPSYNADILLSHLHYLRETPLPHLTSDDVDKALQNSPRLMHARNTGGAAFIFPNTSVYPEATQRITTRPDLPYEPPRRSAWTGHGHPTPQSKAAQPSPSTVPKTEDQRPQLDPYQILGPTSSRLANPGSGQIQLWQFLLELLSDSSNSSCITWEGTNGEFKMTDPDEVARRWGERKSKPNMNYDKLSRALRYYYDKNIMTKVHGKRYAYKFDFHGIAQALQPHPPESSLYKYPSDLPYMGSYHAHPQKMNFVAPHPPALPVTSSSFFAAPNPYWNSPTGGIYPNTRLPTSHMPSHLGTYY
To be noted: protein: recombinant; tags: N-terminal GST; dsDNA, one strand shown. Summed up: as §1

For a further test, the target named is ELF1 (Homo sapiens, UniProt P32519 1-619). To be noted: protein: recombinant; tags: N-terminal GST; dsDNA, one strand shown. An outline of the steps:
as §1

The target of the next test is T5, EHF (Homo sapiens, UniProt Q9NZC4 1-300).
T5 sequence: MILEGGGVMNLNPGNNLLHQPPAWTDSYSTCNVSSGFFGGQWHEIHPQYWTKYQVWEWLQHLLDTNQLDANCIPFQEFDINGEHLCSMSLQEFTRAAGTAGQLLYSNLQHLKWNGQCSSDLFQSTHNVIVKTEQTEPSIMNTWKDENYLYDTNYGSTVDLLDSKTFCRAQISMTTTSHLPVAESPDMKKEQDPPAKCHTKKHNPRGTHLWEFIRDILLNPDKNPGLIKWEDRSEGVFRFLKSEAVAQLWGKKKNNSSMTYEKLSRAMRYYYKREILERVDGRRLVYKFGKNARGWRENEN
To be noted: protein: recombinant; tags: N-terminal GST; dsDNA, one strand shown. An outline of the steps: as §1

The target in a further test is SPI1 (Homo sapiens, UniProt P17947 1-270). The note with it: protein: recombinant; tags: N-terminal GST; dsDNA, one strand shown. Summed up: as §1
A further test deals with SPIB (Homo sapiens, UniProt Q01892 1-262). The note with it: protein: recombinant; tags: N-terminal GST; dsDNA, one strand shown. Summed up:
as §1

A further test deals with T6, ELK3 (Homo sapiens, UniProt P41970 1-407).
T6 sequence: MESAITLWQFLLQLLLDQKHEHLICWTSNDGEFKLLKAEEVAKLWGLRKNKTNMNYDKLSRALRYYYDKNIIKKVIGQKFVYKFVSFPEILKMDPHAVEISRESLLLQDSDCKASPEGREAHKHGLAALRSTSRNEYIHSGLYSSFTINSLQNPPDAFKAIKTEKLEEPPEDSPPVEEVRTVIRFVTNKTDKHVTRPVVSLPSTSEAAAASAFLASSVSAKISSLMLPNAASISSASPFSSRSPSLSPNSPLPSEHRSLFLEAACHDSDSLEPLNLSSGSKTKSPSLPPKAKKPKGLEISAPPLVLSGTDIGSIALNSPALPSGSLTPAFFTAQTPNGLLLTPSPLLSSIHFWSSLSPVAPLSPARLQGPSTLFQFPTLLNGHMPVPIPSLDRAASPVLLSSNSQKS
The note with it: protein: recombinant; tags: N-terminal GST; dsDNA, one strand shown. Summed up:
as §1

A further test has as its target T7, FEV (Homo sapiens, UniProt Q99581 1-238).
T7 sequence: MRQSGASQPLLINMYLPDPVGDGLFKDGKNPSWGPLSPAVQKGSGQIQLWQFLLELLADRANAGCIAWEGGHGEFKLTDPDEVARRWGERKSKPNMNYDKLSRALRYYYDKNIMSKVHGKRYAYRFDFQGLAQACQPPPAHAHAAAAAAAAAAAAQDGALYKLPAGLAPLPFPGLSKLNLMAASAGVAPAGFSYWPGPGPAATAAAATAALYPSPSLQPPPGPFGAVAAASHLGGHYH
To be noted: protein: recombinant; tags: N-terminal GST; dsDNA, one strand shown. An outline of the steps:
as §1

The target of the next test is ETV5 (Homo sapiens, UniProt P41161 1-510). The note with it: protein: recombinant; tags: N-terminal GST; dsDNA, one strand shown. Summed up:
as §1

The target in a further test is HSF1 (Homo sapiens, UniProt Q00613 1-529). To be noted: protein: recombinant; tags: N-terminal GST; chain copies: 3; dsDNA, one strand shown. Summed up: as §1
HSF1, sequence (Q00613 whole entry): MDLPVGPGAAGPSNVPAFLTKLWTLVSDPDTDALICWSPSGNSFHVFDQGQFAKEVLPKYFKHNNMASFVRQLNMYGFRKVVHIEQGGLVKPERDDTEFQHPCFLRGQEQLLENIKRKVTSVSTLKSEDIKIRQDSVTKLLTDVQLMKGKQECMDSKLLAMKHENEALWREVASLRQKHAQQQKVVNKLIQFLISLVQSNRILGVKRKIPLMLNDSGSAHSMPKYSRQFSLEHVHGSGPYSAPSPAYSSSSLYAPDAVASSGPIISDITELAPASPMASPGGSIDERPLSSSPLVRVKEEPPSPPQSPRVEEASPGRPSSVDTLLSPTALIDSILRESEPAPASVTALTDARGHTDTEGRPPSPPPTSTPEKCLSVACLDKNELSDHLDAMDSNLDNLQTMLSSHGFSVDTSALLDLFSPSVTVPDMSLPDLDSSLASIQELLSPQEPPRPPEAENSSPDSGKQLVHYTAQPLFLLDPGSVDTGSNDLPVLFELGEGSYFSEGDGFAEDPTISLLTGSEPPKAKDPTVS
The next test addresses T8, SPIC (Homo sapiens, UniProt Q8N5J4 1-248).
T8 sequence: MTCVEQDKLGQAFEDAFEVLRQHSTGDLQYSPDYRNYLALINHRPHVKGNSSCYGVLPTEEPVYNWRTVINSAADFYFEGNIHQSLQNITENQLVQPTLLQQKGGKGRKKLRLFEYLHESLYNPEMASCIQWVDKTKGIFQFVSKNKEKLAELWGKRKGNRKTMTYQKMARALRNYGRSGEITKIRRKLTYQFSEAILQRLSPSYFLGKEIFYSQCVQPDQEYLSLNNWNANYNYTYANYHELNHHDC
To be noted: protein: recombinant; tags: N-terminal GST; dsDNA, one strand shown. An outline of the steps: as §1

The next test concerns the target ELF4 (Homo sapiens, UniProt Q99607 1-663). To be noted: protein: recombinant; tags: N-terminal GST; dsDNA, one strand shown. Summed up:
as §1

For a further test, the target named is T9, ELK4 (Homo sapiens, UniProt P28324-2 1-405).
T9 sequence: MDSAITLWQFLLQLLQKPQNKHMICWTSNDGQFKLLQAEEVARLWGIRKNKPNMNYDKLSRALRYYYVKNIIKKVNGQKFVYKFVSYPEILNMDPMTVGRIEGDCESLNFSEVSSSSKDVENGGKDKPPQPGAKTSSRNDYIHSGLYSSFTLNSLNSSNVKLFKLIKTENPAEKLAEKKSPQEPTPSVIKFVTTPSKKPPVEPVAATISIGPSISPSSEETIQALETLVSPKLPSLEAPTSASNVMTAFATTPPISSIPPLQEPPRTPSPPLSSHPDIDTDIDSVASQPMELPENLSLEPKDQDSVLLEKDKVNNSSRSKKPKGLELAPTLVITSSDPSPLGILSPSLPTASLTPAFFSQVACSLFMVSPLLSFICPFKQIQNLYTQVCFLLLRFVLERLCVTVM
The note with it: protein: recombinant; tags: N-terminal GST; dsDNA, one strand shown. An outline of the steps:
as §1

The target in a further test is T10, ETV2 (Homo sapiens, UniProt O00321 1-342).
T10 sequence: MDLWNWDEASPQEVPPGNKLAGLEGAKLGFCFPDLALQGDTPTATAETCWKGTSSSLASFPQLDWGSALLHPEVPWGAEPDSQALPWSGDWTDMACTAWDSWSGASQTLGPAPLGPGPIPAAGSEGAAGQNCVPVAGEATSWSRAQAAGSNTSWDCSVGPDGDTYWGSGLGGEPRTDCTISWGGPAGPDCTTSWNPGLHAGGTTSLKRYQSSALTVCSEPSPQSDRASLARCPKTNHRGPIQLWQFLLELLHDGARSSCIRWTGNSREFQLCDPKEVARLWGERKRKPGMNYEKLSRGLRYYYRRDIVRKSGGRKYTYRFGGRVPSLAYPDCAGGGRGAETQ
The note with it: protein: recombinant; tags: N-terminal GST; dsDNA, one strand shown. An outline of the steps: as §1

The target of another test is T11, ELF3 (Homo sapiens, UniProt P78545 1-371).
T11 sequence: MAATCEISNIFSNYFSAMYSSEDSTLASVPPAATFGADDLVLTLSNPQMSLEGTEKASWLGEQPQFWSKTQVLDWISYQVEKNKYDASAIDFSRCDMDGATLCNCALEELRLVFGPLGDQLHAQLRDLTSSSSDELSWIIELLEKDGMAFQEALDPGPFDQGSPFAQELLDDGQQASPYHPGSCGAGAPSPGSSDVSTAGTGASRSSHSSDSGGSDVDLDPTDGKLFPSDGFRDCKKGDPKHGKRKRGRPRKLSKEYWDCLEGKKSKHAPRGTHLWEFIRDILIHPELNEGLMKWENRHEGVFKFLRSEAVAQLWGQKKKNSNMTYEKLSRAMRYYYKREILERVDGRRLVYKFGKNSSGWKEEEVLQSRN
To be noted: protein: recombinant; tags: N-terminal GST; dsDNA, one strand shown. Summed up:
as §1

A further test addresses ETV1 (Homo sapiens, UniProt P50549 1-477). The note with it: protein: recombinant; tags: N-terminal GST; dsDNA, one strand shown. Summed up: as §1

SPIB, sequence (Q01892 whole entry): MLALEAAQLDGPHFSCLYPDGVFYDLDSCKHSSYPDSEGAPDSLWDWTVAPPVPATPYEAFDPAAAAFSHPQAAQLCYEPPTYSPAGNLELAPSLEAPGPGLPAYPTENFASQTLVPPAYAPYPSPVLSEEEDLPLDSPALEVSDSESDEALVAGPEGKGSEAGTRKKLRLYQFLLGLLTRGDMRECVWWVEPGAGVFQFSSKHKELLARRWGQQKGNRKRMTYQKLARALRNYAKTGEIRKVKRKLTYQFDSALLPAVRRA
ELF4, sequence (Q99607 whole entry): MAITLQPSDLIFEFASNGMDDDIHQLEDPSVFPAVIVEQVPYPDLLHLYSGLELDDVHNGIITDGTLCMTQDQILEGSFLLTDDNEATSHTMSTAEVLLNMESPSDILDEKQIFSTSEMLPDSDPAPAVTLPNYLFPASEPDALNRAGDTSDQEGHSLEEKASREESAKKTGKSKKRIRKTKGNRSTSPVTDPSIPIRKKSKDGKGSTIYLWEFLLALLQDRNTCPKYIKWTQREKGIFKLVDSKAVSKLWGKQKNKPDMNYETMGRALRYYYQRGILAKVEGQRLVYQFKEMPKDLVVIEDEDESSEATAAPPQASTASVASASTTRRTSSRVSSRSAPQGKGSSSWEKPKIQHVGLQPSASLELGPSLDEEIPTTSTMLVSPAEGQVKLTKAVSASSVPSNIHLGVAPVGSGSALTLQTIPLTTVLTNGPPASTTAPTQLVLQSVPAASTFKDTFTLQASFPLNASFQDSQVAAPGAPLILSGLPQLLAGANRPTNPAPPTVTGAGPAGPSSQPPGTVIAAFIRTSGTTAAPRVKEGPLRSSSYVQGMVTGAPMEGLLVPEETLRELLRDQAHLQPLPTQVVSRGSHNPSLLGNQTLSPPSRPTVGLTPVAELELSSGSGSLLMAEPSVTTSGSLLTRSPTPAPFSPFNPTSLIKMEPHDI
ETV1, sequence (P50549 whole entry): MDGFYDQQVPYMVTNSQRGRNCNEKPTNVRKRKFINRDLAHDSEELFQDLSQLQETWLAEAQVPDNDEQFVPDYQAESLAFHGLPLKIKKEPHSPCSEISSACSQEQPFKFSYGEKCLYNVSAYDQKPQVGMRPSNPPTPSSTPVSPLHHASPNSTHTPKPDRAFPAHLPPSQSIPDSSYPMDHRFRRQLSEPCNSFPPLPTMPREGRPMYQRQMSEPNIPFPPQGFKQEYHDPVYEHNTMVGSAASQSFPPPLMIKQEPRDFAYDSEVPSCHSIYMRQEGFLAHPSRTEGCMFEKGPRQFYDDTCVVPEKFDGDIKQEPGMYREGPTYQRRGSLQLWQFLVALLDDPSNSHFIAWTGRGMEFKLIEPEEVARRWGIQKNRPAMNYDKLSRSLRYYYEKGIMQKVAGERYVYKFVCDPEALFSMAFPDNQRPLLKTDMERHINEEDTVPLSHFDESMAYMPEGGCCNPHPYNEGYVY
ETV5, sequence (P41161 whole entry): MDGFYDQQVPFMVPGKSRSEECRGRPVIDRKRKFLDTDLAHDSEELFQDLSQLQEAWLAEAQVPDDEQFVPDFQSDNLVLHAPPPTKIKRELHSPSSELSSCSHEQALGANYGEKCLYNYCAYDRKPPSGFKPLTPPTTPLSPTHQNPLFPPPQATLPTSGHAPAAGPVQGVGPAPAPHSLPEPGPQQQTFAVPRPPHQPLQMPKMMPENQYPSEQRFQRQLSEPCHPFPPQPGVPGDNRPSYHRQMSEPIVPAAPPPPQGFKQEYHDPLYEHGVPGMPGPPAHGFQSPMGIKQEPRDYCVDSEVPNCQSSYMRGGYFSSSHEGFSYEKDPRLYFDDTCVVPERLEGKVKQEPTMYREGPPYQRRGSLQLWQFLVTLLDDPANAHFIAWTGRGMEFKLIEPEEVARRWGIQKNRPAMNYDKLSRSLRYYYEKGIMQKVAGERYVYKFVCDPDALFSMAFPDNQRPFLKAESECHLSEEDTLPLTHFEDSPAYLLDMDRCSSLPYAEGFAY
ELF1, sequence (P32519 whole entry): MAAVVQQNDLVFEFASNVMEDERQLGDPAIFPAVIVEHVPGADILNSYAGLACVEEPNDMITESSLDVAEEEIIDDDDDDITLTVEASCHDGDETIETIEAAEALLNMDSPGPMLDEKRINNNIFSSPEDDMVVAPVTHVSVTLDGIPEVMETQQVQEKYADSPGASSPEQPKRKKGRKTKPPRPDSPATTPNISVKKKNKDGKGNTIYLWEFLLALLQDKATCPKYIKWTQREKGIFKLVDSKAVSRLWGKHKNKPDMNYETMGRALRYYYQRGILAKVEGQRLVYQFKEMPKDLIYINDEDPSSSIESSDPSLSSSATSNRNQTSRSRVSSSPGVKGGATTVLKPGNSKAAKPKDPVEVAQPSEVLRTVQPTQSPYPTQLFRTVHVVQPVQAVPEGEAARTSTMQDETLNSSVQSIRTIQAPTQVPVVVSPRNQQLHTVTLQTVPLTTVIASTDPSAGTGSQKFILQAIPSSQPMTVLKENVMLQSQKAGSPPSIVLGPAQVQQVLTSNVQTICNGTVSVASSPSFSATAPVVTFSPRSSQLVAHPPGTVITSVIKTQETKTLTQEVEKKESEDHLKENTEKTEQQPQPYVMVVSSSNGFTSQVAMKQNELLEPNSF

With AGTTTC, the binding signal in the test with FLI1 was 1.23 fold enrichment (6-mer frequency, TF over GST control); with ELK1, 1.28 fold enrichment (6-mer frequency, TF over GST control); with GABPA it was 1.29 fold enrichment (6-mer frequency, TF over GST control); with ERG, 1.3 fold enrichment (6-mer frequency, TF over GST control); in the test with ELF1, 1.27 fold enrichment (6-mer frequency, TF over GST control); with EHF, 1.34 fold enrichment (6-mer frequency, TF over GST control). The binding signal with SPI1 is 1.22 fold enrichment (6-mer frequency, TF over GST control); with SPIB it was 1.24 fold enrichment (6-mer frequency, TF over GST control); in the test with ELK3 it was 1.46 fold enrichment (6-mer frequency, TF over GST control); with FEV, 1.23 fold enrichment (6-mer frequency, TF over GST control); in the test with ETV5, 1.33 fold enrichment (6-mer frequency, TF over GST control); in the test with HSF1, 1.38 fold enrichment (6-mer frequency, TF over GST control). For the same sequence, the binding signal was 1.16 fold enrichment (6-mer frequency, TF over GST control) with SPIC; 1.2 fold enrichment (6-mer frequency, TF over GST control) with ELF4; 1.13 fold enrichment (6-mer frequency, TF over GST control) in the test with ELK4; 1.21 fold enrichment (6-mer frequency, TF over GST control) with ETV2; 1.14 fold enrichment (6-mer frequency, TF over GST control) with ELF3; 1.29 fold enrichment (6-mer frequency, TF over GST control) in the test with ETV1.
